# Assays:
# Assay in all cases: DAPPL (digital affinity profiling via proximity ligation, sequencing); 10 mM Tris-HCl pH 7.5, 50 mM NaCl, 1 mM DTT, 4% glycerol, room temperature, 30 min; GST-TFs on glutathione beads, 16-mer random dsDNA library, 0.1% formaldehyde crosslink after washing; high values mean tight binding
# [1] = target: T1, FLI1 (Homo sapiens, UniProt Q01543 1-452); conditions: protein: recombinant; tags: N-terminal GST; dsDNA, one strand shown
# T1 sequence: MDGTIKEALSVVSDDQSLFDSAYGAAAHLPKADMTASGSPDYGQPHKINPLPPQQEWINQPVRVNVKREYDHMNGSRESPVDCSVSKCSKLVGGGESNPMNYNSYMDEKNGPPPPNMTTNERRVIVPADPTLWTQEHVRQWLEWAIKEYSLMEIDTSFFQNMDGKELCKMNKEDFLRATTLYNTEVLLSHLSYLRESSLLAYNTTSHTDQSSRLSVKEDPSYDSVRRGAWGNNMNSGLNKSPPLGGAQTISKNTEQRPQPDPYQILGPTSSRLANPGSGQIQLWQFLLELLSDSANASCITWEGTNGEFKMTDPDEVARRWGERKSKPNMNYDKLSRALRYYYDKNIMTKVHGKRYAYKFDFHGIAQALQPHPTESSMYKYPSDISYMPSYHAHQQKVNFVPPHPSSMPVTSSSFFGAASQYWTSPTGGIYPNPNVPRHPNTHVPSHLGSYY
# Procedure, shortened: (§1)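 Beads coated with glutathione captured GST-fused human transcription factors that had been expressed in yeast, and the factors were then given DNA barcodes and pooled with a tag-only sample. The pools were incubated with 200 nmole of a random double-stranded 16-mer DNA library in Tris/NaCl/DTT/glycerol buffer for 30 min at room temperature, washed, crosslinked with 0.1% formaldehyde and proximity-ligated with BsaI/T4 ligase at 37 °C for 1 h. PCR amplification and Illumina NextSeq500 sequencing came last. Binding signal is each hexamer's read frequency for a factor divided by its frequency for the tag-only sample.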
# [2] = target: T2, ELK1 (Homo sapiens, UniProt P19419 1-428); conditions: protein: recombinant; tags: N-terminal GST; dsDNA, one strand shown
# T2 sequence: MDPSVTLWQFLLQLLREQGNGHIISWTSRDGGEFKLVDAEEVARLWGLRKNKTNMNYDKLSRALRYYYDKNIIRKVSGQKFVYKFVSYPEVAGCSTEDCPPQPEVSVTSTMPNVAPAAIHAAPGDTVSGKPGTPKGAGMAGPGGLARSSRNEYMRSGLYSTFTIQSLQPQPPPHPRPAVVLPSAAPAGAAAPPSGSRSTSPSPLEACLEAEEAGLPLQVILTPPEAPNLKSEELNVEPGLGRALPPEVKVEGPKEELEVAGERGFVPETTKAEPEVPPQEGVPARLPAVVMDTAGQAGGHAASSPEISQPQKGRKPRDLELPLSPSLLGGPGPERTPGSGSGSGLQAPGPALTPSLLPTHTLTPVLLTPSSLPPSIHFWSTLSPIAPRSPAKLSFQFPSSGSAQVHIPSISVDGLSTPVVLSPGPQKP
# Procedure, shortened: as §1
# [3] = target: T3, GABPA (Homo sapiens, UniProt Q06546 1-454); conditions: protein: recombinant; tags: N-terminal GST; dsDNA, one strand shown
# T3 sequence: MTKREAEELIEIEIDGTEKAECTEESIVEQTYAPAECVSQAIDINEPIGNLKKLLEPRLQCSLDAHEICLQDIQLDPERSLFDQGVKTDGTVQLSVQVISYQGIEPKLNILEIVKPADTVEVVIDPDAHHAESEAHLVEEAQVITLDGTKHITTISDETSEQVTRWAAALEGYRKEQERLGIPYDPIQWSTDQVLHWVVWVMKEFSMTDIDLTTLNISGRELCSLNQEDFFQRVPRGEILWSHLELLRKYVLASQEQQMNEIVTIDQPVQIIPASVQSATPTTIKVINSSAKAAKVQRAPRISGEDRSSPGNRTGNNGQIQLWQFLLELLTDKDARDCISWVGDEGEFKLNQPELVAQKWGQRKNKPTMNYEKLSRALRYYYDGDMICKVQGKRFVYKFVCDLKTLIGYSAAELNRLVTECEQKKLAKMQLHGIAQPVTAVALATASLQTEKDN
# Procedure, shortened: as §1
# [4] = target: T4, ERG (Homo sapiens, UniProt P11308 1-479); conditions: protein: recombinant; tags: N-terminal GST; dsDNA, one strand shown
# T4 sequence: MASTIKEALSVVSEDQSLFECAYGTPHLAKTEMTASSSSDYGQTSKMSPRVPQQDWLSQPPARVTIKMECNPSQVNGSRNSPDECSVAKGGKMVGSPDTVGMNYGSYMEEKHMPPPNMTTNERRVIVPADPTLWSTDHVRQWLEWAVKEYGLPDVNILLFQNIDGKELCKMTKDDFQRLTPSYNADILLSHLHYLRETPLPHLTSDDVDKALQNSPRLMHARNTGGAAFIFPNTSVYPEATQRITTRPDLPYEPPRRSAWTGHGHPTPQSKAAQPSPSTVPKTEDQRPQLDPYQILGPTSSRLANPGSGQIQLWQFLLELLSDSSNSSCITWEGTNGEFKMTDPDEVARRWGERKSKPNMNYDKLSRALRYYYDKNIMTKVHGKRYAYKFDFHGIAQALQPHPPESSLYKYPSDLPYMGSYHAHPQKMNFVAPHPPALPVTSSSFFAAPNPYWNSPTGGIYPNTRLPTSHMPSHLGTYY
# Procedure, shortened: as §1
# [5] = target: ELF1 (Homo sapiens, UniProt P32519 1-619); conditions: protein: recombinant; tags: N-terminal GST; dsDNA, one strand shown
# Procedure, shortened: as §1
# [6] = target: T5, EHF (Homo sapiens, UniProt Q9NZC4 1-300); conditions: protein: recombinant; tags: N-terminal GST; dsDNA, one strand shown
# T5 sequence: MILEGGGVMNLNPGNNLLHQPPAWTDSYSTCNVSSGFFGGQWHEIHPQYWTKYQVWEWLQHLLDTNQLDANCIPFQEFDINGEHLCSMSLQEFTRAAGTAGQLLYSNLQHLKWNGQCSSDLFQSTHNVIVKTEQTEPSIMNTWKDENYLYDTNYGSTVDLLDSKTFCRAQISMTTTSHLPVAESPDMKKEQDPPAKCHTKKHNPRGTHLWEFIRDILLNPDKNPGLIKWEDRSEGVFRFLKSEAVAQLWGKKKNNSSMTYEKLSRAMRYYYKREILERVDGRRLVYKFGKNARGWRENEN
# Procedure, shortened: as §1
# [7] = target: SPI1 (Homo sapiens, UniProt P17947 1-270); conditions: protein: recombinant; tags: N-terminal GST; dsDNA, one strand shown
# Procedure, shortened: as §1
# [8] = target: SPIB (Homo sapiens, UniProt Q01892 1-262); conditions: protein: recombinant; tags: N-terminal GST; dsDNA, one strand shown
# Procedure, shortened: as §1
# [9] = target: T6, ELK3 (Homo sapiens, UniProt P41970 1-407); conditions: protein: recombinant; tags: N-terminal GST; dsDNA, one strand shown
# T6 sequence: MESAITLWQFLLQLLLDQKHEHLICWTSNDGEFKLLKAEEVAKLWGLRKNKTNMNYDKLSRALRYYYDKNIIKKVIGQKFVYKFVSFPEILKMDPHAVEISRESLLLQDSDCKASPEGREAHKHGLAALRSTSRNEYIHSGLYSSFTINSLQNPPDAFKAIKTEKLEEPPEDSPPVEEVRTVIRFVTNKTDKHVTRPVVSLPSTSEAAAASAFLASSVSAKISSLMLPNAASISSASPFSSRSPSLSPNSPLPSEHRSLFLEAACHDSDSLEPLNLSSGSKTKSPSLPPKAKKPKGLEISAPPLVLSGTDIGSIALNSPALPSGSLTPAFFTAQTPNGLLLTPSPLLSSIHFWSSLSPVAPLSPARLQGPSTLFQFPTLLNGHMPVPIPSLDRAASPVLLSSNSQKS
# Procedure, shortened: as §1
# [10] = target: T7, FEV (Homo sapiens, UniProt Q99581 1-238); conditions: protein: recombinant; tags: N-terminal GST; dsDNA, one strand shown
# T7 sequence: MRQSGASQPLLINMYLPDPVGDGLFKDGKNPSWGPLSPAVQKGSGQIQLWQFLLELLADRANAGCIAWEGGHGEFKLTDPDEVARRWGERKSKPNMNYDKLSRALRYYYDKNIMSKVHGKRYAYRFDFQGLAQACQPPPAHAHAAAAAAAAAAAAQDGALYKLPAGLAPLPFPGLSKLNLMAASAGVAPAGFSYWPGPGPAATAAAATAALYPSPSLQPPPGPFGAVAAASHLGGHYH
# Procedure, shortened: as §1
# [11] = target: ETV5 (Homo sapiens, UniProt P41161 1-510); conditions: protein: recombinant; tags: N-terminal GST; dsDNA, one strand shown
# Procedure, shortened: as §1
# [12] = target: HSF1 (Homo sapiens, UniProt Q00613 1-529); conditions: protein: recombinant; tags: N-terminal GST; chain copies: 3; dsDNA, one strand shown
# Procedure, shortened: as §1
# [13] = target: T8, SPIC (Homo sapiens, UniProt Q8N5J4 1-248); conditions: protein: recombinant; tags: N-terminal GST; dsDNA, one strand shown
# T8 sequence: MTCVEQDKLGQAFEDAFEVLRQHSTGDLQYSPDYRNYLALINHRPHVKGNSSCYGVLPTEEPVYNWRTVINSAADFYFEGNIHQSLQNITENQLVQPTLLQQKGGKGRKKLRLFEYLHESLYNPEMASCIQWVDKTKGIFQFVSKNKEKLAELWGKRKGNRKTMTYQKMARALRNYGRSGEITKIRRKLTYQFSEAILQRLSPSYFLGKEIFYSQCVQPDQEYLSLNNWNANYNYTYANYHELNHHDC
# Procedure, shortened: as §1
# [14] = target: ELF4 (Homo sapiens, UniProt Q99607 1-663); conditions: protein: recombinant; tags: N-terminal GST; dsDNA, one strand shown
# Procedure, shortened: as §1
# [15] = target: T9, ELK4 (Homo sapiens, UniProt P28324-2 1-405); conditions: protein: recombinant; tags: N-terminal GST; dsDNA, one strand shown
# T9 sequence: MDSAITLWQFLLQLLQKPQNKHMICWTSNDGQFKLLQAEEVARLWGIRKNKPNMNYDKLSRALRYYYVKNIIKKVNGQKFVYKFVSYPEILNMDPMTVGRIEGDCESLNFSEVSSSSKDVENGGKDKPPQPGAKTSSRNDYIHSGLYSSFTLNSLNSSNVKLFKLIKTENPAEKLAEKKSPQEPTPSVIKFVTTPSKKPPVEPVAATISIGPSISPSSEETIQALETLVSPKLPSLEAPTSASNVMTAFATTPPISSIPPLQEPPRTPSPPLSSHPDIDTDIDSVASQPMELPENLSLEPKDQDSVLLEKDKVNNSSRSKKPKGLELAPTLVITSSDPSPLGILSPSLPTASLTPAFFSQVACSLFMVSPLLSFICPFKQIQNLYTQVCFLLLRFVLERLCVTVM
# Procedure, shortened: as §1
# [16] = target: T10, ETV2 (Homo sapiens, UniProt O00321 1-342); conditions: protein: recombinant; tags: N-terminal GST; dsDNA, one strand shown
# T10 sequence: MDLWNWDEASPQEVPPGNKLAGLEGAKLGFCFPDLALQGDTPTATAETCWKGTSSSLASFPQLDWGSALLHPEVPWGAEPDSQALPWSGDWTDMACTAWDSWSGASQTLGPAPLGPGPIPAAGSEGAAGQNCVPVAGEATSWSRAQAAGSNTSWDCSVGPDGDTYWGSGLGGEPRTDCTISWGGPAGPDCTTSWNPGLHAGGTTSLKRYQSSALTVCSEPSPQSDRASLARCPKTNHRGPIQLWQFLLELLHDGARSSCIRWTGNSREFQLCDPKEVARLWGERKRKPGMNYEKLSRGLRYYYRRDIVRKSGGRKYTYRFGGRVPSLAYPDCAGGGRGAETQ
# Procedure, shortened: as §1
# [17] = target: T11, ELF3 (Homo sapiens, UniProt P78545 1-371); conditions: protein: recombinant; tags: N-terminal GST; dsDNA, one strand shown
# T11 sequence: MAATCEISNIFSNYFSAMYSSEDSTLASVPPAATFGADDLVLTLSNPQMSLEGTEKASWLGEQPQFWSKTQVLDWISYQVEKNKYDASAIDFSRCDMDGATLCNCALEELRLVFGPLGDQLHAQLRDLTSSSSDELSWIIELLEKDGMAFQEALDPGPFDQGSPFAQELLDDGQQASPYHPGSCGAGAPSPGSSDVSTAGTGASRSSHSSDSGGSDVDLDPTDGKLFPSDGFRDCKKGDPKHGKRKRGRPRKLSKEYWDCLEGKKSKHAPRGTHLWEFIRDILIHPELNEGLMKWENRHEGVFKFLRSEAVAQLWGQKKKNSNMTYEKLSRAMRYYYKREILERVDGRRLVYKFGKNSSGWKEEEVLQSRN
# Procedure, shortened: as §1
# [18] = target: CRX (Homo sapiens, UniProt O43186 1-299); conditions: protein: recombinant; tags: N-terminal GST; dsDNA, one strand shown
# Procedure, shortened: as §1
# [19] = target: ETV1 (Homo sapiens, UniProt P50549 1-477); conditions: protein: recombinant; tags: N-terminal GST; dsDNA, one strand shown
# Procedure, shortened: as §1
# SPIB, sequence (Q01892 whole entry): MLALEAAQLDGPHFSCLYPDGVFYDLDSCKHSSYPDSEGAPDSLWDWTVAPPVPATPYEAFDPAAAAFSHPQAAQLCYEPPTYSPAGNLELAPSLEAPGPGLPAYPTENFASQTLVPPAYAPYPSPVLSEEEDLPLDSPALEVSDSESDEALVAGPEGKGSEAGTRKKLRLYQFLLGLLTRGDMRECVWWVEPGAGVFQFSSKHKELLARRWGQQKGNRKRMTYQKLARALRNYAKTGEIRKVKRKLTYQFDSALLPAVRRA
# ELF4, sequence (Q99607 whole entry): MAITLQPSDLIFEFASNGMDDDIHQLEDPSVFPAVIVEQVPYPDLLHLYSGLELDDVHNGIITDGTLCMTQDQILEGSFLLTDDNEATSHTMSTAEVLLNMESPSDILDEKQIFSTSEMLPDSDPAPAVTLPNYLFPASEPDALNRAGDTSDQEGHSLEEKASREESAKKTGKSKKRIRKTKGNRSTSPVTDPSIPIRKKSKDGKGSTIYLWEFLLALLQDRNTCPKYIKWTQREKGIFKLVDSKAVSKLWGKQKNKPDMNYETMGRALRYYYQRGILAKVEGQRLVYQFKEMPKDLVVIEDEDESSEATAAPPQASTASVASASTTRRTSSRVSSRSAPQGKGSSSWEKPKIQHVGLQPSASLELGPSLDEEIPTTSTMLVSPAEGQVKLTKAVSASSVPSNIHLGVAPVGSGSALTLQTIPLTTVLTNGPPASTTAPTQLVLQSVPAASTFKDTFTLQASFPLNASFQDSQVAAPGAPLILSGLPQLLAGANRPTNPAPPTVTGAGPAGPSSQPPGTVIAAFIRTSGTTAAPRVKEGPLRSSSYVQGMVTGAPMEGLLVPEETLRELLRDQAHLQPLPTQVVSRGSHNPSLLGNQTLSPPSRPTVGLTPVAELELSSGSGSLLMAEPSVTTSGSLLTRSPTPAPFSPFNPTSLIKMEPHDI
# ETV1, sequence (P50549 whole entry): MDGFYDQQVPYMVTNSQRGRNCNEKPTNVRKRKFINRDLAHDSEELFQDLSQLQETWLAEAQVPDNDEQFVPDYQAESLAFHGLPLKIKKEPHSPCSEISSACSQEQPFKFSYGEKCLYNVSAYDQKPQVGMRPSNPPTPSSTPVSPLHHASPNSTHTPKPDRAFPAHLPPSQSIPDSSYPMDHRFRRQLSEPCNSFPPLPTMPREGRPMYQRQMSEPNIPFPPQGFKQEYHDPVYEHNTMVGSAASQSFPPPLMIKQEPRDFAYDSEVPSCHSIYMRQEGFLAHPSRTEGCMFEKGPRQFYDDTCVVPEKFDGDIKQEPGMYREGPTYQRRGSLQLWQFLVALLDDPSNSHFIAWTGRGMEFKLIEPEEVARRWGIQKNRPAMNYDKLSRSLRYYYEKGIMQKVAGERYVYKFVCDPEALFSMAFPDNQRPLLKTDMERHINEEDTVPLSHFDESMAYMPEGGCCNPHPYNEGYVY
# CRX, sequence (O43186 whole entry): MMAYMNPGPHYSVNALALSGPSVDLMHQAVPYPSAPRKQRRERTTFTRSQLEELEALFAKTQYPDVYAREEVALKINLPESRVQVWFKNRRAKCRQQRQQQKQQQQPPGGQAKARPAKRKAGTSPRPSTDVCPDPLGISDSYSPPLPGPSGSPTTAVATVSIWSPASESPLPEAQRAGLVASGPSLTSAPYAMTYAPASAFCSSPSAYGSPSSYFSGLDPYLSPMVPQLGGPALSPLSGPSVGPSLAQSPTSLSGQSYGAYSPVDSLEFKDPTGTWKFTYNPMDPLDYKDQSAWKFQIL
# ETV5, sequence (P41161 whole entry): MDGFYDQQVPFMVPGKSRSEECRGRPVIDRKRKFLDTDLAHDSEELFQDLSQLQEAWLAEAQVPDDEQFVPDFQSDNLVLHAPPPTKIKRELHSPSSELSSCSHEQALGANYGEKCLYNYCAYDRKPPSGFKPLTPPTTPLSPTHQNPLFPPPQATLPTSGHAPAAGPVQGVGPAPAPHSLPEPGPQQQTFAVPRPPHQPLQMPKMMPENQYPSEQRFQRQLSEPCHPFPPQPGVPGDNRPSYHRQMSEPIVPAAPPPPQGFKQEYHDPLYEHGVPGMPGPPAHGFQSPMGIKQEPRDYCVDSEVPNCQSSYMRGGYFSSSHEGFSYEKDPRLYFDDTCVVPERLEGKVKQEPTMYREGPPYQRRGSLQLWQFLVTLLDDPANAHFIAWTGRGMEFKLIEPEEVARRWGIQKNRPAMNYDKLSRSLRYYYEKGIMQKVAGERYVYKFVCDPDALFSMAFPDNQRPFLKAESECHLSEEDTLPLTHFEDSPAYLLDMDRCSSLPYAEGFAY
# ELF1, sequence (P32519 whole entry): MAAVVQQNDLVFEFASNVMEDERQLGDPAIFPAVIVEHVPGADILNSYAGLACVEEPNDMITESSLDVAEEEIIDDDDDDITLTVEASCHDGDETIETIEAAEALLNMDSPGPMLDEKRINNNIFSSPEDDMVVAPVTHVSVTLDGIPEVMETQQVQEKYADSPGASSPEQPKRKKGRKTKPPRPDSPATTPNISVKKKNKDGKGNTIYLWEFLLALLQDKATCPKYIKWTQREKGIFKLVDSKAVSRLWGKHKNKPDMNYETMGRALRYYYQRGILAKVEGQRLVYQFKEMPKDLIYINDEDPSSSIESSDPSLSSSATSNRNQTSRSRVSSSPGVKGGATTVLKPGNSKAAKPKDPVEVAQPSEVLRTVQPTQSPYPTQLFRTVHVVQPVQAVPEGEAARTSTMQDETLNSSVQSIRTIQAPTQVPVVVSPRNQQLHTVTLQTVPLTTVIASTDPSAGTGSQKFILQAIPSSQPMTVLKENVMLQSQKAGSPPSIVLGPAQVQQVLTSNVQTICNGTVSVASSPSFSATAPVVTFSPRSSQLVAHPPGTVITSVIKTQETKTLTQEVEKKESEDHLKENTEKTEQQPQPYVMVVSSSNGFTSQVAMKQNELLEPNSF
# HSF1, sequence (Q00613 whole entry): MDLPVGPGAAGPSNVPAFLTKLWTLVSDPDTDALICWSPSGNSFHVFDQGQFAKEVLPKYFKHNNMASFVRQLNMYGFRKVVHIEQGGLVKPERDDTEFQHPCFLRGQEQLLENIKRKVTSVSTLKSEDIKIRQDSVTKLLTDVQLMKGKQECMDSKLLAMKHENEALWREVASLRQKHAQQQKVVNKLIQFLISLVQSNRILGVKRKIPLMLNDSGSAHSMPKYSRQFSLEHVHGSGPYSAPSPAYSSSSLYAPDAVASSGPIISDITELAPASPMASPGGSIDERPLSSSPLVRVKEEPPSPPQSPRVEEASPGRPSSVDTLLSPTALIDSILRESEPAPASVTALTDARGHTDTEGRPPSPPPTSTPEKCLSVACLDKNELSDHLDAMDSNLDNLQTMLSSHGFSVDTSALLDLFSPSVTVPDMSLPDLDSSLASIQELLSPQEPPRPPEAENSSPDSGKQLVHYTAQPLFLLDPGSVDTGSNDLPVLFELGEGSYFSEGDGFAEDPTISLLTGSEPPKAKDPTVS
sequence,measurement,setting,value
TACTCC,binding signal,[1],"1.3 fold enrichment (6-mer frequency, TF over GST control)"
same,binding signal,[2],"1.2 fold enrichment (6-mer frequency, TF over GST control)"
same,binding signal,[3],"1.49 fold enrichment (6-mer frequency, TF over GST control)"
same,binding signal,[4],"1.35 fold enrichment (6-mer frequency, TF over GST control)"
same,binding signal,[5],"1.37 fold enrichment (6-mer frequency, TF over GST control)"
same,binding signal,[6],"1.26 fold enrichment (6-mer frequency, TF over GST control)"
same,binding signal,[7],"1.24 fold enrichment (6-mer frequency, TF over GST control)"
same,binding signal,[8],"1.23 fold enrichment (6-mer frequency, TF over GST control)"
same,binding signal,[9],"1.44 fold enrichment (6-mer frequency, TF over GST control)"
same,binding signal,[10],"1.25 fold enrichment (6-mer frequency, TF over GST control)"
same,binding signal,[11],"1.27 fold enrichment (6-mer frequency, TF over GST control)"
same,binding signal,[12],"1.18 fold enrichment (6-mer frequency, TF over GST control)"
same,binding signal,[13],"1.23 fold enrichment (6-mer frequency, TF over GST control)"
same,binding signal,[14],"1.26 fold enrichment (6-mer frequency, TF over GST control)"
same,binding signal,[15],"1.19 fold enrichment (6-mer frequency, TF over GST control)"
same,binding signal,[16],"1.25 fold enrichment (6-mer frequency, TF over GST control)"
same,binding signal,[17],"1.11 fold enrichment (6-mer frequency, TF over GST control)"
same,binding signal,[18],"1.26 fold enrichment (6-mer frequency, TF over GST control)"
same,binding signal,[19],"1.24 fold enrichment (6-mer frequency, TF over GST control)"

# From paper PMC7862700, “An all-to-all approach to the identification of sequence-specific readers for epigenetic DNA modifications on cytosine”
